An excerpt weighted towards active compounds, which were near 3.6% of everything screened.
CRFBP-R2 block: CRF-BP/CRF-R2 complex antagonism. inhibition, % at 11.8 µM. HEK293 CRF-R2/CRF-BP, CRF-induced calcium fluorescence. actives 0.59% (n = 350,000);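 active = inhibition of the ligand-induced calcium signal above about 50% at the single tested concentration, limit read from the data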
NadD inh: inhibitors of Staphylococcus aureus NadD; AID 602399; actives 0.78% (n = 360,000); purified NadD enzyme, colorimetric absorbance read-out; inhibition, % at 20 µM; in the data active = inhibition above about 26%
Myeloid diff MLP: promotes myeloid progenitor differentiation | ER-HoxA9 myeloid progenitors, lysozyme-GFP differentiation, flow cytometry | calls only at 10 µM | actives 1% (n = 360,000) | AID 624256;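 active = normalized GFP-positive differentiation at or above the plate's own cutoff, the solvent-only control mean plus 3 SD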;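 note: cells exposed to compound for four days before flow analysis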
NRP1-CendR mod: alters CendR peptide binding to human NRP-1; inhibition, % at 25 µM; AID 602438; actives 0.85% (n = 360,000); FAM-RPARPAR peptide binding to NRP-1, fluorescence polarization;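 active = inhibition or corrected inhibition above about 18%, plus a signal ratio from 0.5 to 1.5, limit read from the data, passing the limit was not always enough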
Target sequence (O14786 whole entry, looked up): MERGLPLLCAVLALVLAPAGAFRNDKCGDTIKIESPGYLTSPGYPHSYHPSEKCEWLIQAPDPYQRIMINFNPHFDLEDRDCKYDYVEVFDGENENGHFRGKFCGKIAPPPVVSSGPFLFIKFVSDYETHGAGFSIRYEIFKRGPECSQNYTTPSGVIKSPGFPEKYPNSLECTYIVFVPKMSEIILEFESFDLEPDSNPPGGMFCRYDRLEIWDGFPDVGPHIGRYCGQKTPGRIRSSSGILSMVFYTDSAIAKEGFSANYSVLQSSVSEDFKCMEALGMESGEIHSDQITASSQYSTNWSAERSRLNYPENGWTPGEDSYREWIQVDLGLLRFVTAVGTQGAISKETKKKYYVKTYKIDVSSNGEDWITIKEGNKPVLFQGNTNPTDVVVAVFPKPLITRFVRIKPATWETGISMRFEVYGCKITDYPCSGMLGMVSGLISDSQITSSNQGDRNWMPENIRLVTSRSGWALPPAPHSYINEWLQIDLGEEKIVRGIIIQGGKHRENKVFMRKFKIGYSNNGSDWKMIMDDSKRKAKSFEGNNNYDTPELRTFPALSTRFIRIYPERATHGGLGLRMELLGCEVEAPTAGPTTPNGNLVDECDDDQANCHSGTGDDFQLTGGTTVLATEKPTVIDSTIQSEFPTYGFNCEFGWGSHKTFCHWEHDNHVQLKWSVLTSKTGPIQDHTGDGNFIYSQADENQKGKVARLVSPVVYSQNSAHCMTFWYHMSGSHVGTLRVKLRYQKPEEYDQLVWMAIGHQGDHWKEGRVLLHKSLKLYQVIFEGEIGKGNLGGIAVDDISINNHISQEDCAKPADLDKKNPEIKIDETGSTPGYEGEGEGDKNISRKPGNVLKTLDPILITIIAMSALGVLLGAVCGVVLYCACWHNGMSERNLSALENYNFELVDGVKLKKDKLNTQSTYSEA
FAS TE block: blocks the thioesterase domain of human fatty acid synthase; P49327; recombinant FAS-TE, OMFH fluorogenic substrate, fluorescence endpoint; inhibition, % at 15 µM; actives 0.67% (n = 360,000); AID 602261;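 active = compounds whose normalised, plate-corrected inhibition of enzyme fluorescence in the single-dose primary screen is 50% or more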
FAS-TE inh conf: FAS thioesterase (human) inhibition, confirmation; shares compounds with FAS TE block; recombinant FAS-TE, OMFH fluorogenic substrate, fluorescence; inhibition, % at 15 µM; actives 45% (n = 2,300); AID 624325;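 active = compounds inhibiting the enzyme by at least 50% at 15 µM in any one of the replicates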
NadD inh conf: NadD (S. aureus) inhibition, single concentration confirmation | AID 624309 | purified S. aureus NadD, colorimetric enzyme assay | inhibition, % at 20 µM | shares compounds with NadD inh | actives 13% (n = 2,000); in the data active = inhibition mostly above about 42%, no sharp cut-off; inactive = mostly below about 42%
Each line names hits and unclear results; the compound was inactive in the other large screens (follow-up assays come after a bar, where shown); ! = not confirmed by another sample.

Cc1c(C(=O)N2CCOCC2)c(S(=O)(=O)Nc2cccc(F)c2)c(C)n1C	none
COCCn1c(SCc2cc(=O)n3ccsc3n2)nnc1-c1ccncc1	none
COc1ccccc1NC(=O)COc1ccc2ccccc2c1	none
C#CCOCCOCCOCCNc1nc(N2CCN(C(=O)Cn3cc(CC(C)O)nn3)CC2)nc(N2CCN(C(=O)[C@H](CCCCN)n3cc(CCCC)nn3)CC2)n1 (stereo not given in full)	none
N#Cc1cc(-c2ccccc2)nc(Oc2ccccc2)n1	FAS TE block 69 | FAS-TE inh conf 45
N#Cc1c(NC(=O)CCN2C(=O)c3ccccc3C2=O)oc(-c2ccccc2)c1-c1ccccc1	none
O=C(NCc1ccco1)C12CN(Cc3ccccc3)CC1C(c1cccc([N+](=O)[O-])c1)=NO2 (stereo not given)	NadD inh 36, FAS TE block 54 | FAS-TE inh conf inactive | NadD inh conf inactive
COc1ccc([N+](=O)[O-])cc1NC(=O)C1(c2ccccc2)CCOCC1	FAS TE block 50.7 | FAS-TE inh conf 52.6
CC(C)(C)c1cc(C(=O)NNc2cc(C(F)(F)F)ccc2Cl)n(Cc2ccccc2)n1	FAS TE block 54 | FAS-TE inh conf inactive
O=C(NCCCCc1ccccc1)c1cccc([N+](=O)[O-])c1	FAS TE block 54 | FAS-TE inh conf 65
O=C(CSc1nnc(-c2ccccn2)n1Cc1ccco1)c1ccc(-c2ccccc2)cc1	NadD inh 50, FAS TE block 51 | FAS-TE inh conf inactive | NadD inh conf inactive
Cc1ccc(CN2C(=O)C(Cc3ccccc3)Nc3ncnc(N4CCN(c5ccccc5)CC4)c32)cc1 (stereo not given)	NadD inh 28, FAS TE block 62 | FAS-TE inh conf inactive | NadD inh conf inactive
N#CC(C#N)=Cc1cccn1-c1ccc(C(=O)O)cc1	none
Cc1c(C(=O)OC(C)C)[nH]c2c1C(=O)CCC2	none
Cc1[nH]n2c(=O)cc(-c3ccc([N+](=O)[O-])cc3)nc2c1-c1ccccc1	NadD inh 34, FAS TE block 59 | FAS-TE inh conf 77 | NadD inh conf 51
O=c1[nH]c(=S)[nH]c2c1C(c1ccc(F)cc1)OC(CCc1ccccc1)C2 (stereo not given)	none (no result: CRFBP-R2 block)
O=C(Nc1ccc(Cc2ccncc2)cc1)c1cccc([N+](=O)[O-])c1	FAS TE block 66 | FAS-TE inh conf 70
Cc1c(C(=O)Nc2ccc(-c3nnc4n3CCCCC4)cc2)oc2c1ccc1ccccc12	FAS TE block 78 | FAS-TE inh conf inactive
COc1ccc(NC(=O)/C(Cl)=C(/Cl)S(=O)Cc2ccc(Cl)cc2)cn1 (stereo not given)	FAS TE block 62 (no result: Myeloid diff MLP) | FAS-TE inh conf 68
COc1ccc(N(CC(=O)N/N=C/c2ccc(OC3CSC3)cc2)S(=O)(=O)c2ccccc2)cc1	FAS TE block 50.2 | FAS-TE inh conf inactive
CCCCn1c(N)c(N(CCOC)C(=O)C2CCN(S(=O)(=O)c3ccccc3)CC2)c(=O)[nH]c1=O	none
Cn1c(C(=O)NN)cc2cc(Oc3ccccc3)ccc21	none
Cc1ccc(S(=O)(=O)N2[C@@H](c3ccc(C(C)(C)C)cc3)C(C(=O)O)=CC[C@H]2c2ccc(C(C)C)cc2)cc1	NadD inh 51, FAS TE block 76 | FAS-TE inh conf inactive | NadD inh conf inactive
CC(=O)C1CCCN(C(=O)c2ccc3nc(Cc4cccc(Cl)c4)oc3c2)C1 (stereo not given)	none
CCN(CC)S(=O)(=O)c1ccc(C(=O)NNc2nc(-c3ccccc3)c3cc(Br)ccc3n2)cc1	NadD inh 35, FAS TE block 68 | FAS-TE inh conf inactive | NadD inh conf inactive
CC1(c2ccc(Cl)cc2Cl)NC(=O)N(CC(=O)Nc2ccc3[nH]c(=O)[nH]c3c2)C1=O (stereo not given)	none
Cc1ccc(S(=O)(=O)Nc2ccc3c(c2)C(=O)N([C@H](C)CO)C[C@H](C)[C@@H](CN(C)Cc2ccc(-c4ccccc4)cc2)O3)cc1	FAS TE block 81.4 | FAS-TE inh conf inactive
CCOC(=O)c1cc(-c2ccccc2)sc1NC(=O)C(C)N1C(=O)c2ccccc2C1=O (stereo not given)	FAS TE block 57 | FAS-TE inh conf inactive
O=c1nc(SCc2c(F)cccc2Cl)nc(-c2ccc(Cl)cc2)[nH]1	FAS TE block 57 | FAS-TE inh conf inactive
CSc1ccccc1C(=O)Nc1cc2c(cc1C(=O)O)OCCCO2	none
CCCN(CC(=O)Nc1ccccc1C)CC(=O)Nc1ccc(Br)cc1F	none
O=C1NC(Cc2ccccc2)c2nc3ccc(Cl)cc3c(=O)n2-c2cc3ccccc3cc21 (stereo not given)	FAS TE block 77.6 | FAS-TE inh conf inactive
Cc1cccc(C(=O)Nc2ccc(C(=O)/C=C/c3cccnc3)cc2)c1	none (no result: Myeloid diff MLP)
CC[C@@H]1C(c2ccc(F)cc2)=NN(c2ccc(Br)cc2)[C@H]1C(=O)N1CCOC1=O	none
Cc1cccc(CN2CCN(Cc3cccc(-n4cccn4)c3)CC2CCO)n1 (stereo not given)	none
CCOC(=O)c1c(NS(C)(=O)=O)sc2c1CCC(C)C2 (stereo not given)	none
Cc1ccc(NC(=O)CCNC(=O)c2ccc([N+](=O)[O-])cc2)cc1C	Myeloid diff MLP active, FAS TE block 64 | FAS-TE inh conf 69
Cc1cc(Cl)ccc1OC(C)C(=O)Nc1ccc([N+](=O)[O-])cn1 (stereo not given)	NRP1-CendR mod 25.7, FAS TE block 52.1 | FAS-TE inh conf inactive
CC1CC(C)(C)CC2(C1)NC(=O)N(CC(=O)Nc1cc(C(F)(F)F)ccc1N1CCCCC1)C2=O (stereo not given)	NadD inh 42, FAS TE block 60 | FAS-TE inh conf inactive | NadD inh conf inactive
O=c1cc(CO)oc(C(Nc2ccccn2)c2ccc(F)cc2)c1O (stereo not given)	none
O=C(CCC1CCN(C(=O)c2ccccc2Cl)CC1)NCc1ccc(F)cc1	none
COc1ccc(-c2cc(C(=O)NC(C)c3ccccn3)c3ccccc3n2)cc1OC (stereo not given)	none
CCOc1ccc(/C(O)=C2/C(=O)C(=O)N(CC3CCCO3)C2c2cccs2)cc1 (stereo not given)	none
COc1ccc(C(=O)Nn2c(SCc3cccc([N+](=O)[O-])c3)nc3ccccc3c2=O)cc1	NadD inh 28, FAS TE block 59 | FAS-TE inh conf 51 | NadD inh conf inactive
CC12CCC(=O)N1C(C(=O)Nc1ccc(Br)cc1Cl)CS2 (stereo not given)	none
CCCOc1ccc(N2C(=O)CC(SC(=N)N3N=C(c4ccccc4)CC3c3ccccc3)C2=O)cc1 (stereo not given)	NadD inh 43, FAS TE block 69 | FAS-TE inh conf inactive | NadD inh conf inactive
CCOC(=O)c1cc2c(=O)n3ccccc3nc2n(Cc2ccco2)c1=NC(=O)c1ccc(OC)cc1	NadD inh 32, FAS TE block 64 | FAS-TE inh conf 47 | NadD inh conf inactive

High-throughput results deposited in PubChem by several laboratories.
